PubChem BioAssay (EPA / NIEHS)
Inconclusive results are not listed. The source made the active and inactive calls. Rule for the calls: active = hit-call score of the fitted dose curve at least 0.9, where 1 is the maximum; inconclusive = response in the unintended direction; inactive = score below 0.9.

test: ATG_M_06_TRANS: Attagene TRANS-FACTORIAL HepG2 Assay for M06 Transcription Factor (Internal Marker) (AID 2282983); settings: HepG2 Attagene TRANS M06 internal marker reporter
Experimental: ATG_TRANS is a cell-based, multiplexed-readout assay that uses HepG2, a human liver cell line, with measurements taken at 24 hours after chemical dosing in a 24-well plate.ATG_M_06_TRANS is one of 30 assay component(s) measured or calculated from the ATG_TRANS assay. It is designed to make measurements of mRNA induction, a form of inducible reporter, as detected with fluorescence intensity signals by Reverse transcription polymerase chain reaction (RT-PCR) and Capillary electrophoresis technology.Data from the assay component ATG_M_06_TRANS was analyzed into 1 assay endpoint. This assay endpoint, ATG_M_06_TRANS, was analyzed in the positive analysis fitting direction relative to DMSO as the negative control and baseline of activity. Using a type of inducible reporter, measures of mRNA for gain-of-signal activity can be used to understand the background control at the transcription factor-level as they relate to the gene . Furthermore, this assay endpoint can be referred to as a secondary readout, because this assay has produced multiple assay endpoints where this one serves a background control function. To generalize the intended target to other relatable targets, this assay endpoint is annotated to the background measurement intended target family, where the subfamily is internal marker.
Human liver HepG2 cells are transiently transfected with multiple reporter transcription units (MRTUs) in 6-well plates using FuGene 6 reagent (Roche; 3 ml FuGene/1 mg DNA). The MRTU constructs are regulated by a cis-regulating element (promoter). […] A major difference between the CIS and TRANS system is that in CIS activities of endogenous TFs are measured, whereas the TRANS assay evaluates changes in activities of exogenous, chimeric NR-Gal4 proteins. […] At the end of 24 hour incubation, total RNA was isolated using TriZol reagent (Invitrogen). The isolated RNA is then reverse-transcribed using oligo(dT) primer and Mo-MLV reverse transcriptase (Invitrogen) with DNAse I (Ambion) treatment for 30 min. The one-tenth of the produced cDNA was amplified by PCR using Taq DNA polymerase (Invitrogen) and two reporter sequence-specific primers. The PCR products were fluorescently labeled by primer extension with 6-arboxyfluorescein (6-FAM) 5'-labeled reporter sequence-specific primer (2 min at 95 C, 20 s at 68 C and 10 min at 72 C) and these products were digested with 5U of HpaI (New England Biolabs) for 2h at 37 C. The fragments were purified using Qiaquick PCR columns (Qiagen), analyzed on an ABI 3130xL genetic analyzer (Applied Biosystems) with peak positions identified by using a set of X-rhodamine (ROX)-labeled MapMarker1000 molecular weight standards (BioVentures). The raw capillary electrophoresis data was processed using Attagraph software (Attagene).

SMILES | outcome
CC(C)=CCOC(=O)c1ccccc1 | inactive
CCCCCCC(O)CCCCCCCCCCC(=O)OC (stereo not given) | inactive
Cc1cc(O)cc(C)c1Cl | inactive
O=C(C1CCCCC1)N1CC(=O)N2CCc3ccccc3C2C1 (stereo not given) | inactive
C[C@H]1C[C@H]2[C@@H]3CCC4=CC(=O)C=C[C@]4(C)[C@@]3(F)[C@@H](O)C[C@]2(C)[C@@]1(O)C(=O)CO | inactive
COc1c2occc2cc2ccc(=O)oc12 | inactive
Clc1ccc(Sc2cc(Cl)c(Cl)cc2Cl)cc1 | inactive
CCO[Si](OCC)(OCC)c1ccccc1 | inactive
O=C(c1ccccc1)c1ccccc1O | inactive
COc1cccc(OC)c1C(=O)O | inactive
Oc1cccc2ccccc12 | inactive
C=CCOC(=O)C(=C)C | inactive
CCCCCCCCCCCCCC | inactive
COC(=O)[C@]1(C)CCC[C@@]2(C)[C@H]1CC=C1C=C(C(C)C)CC[C@@H]12 | inactive
CC(C)CC(=O)O | inactive
CCCCn1cc[n+](C)c1 | inactive
CCCCCCCCCCCCCCCCCC[N+](C)(C)C | inactive
c1cc[c]([Bi]([c]2ccccc2)[c]2ccccc2)cc1 | inactive
c1ccc2c(c1)Oc1ccccc1S2 | inactive
CC1=C(CC=O)C(C)(C)CCC1 | inactive

SMILES | outcome
CCCCNC(N)=O | inactive
C=CC(C)(CCC=C(C)C)OC(=O)c1ccccc1 (stereo not given) | inactive
Cc1cc(C)c(S(=O)(=O)O)cc1N=Nc1cc(S(=O)(=O)O)c2ccccc2c1O | inactive
CCCCCC[C@@H](O)C/C=C\CCCCCCCC(=O)O | inactive
[O-][n+]1ccc(Cl)cc1 | inactive
O=C(O)c1nc(Cl)c(Cl)c(Cl)c1Cl | inactive
CC1(C)S[C@@H]2[C@H](NC(=O)[C@H](N)c3ccccc3)C(=O)N2[C@H]1C(=O)O | inactive
C=C1CC[C@H]2C[C@@H]1C2(C)C | inactive
CCO[Si](CCCN)(OCC)OCC | inactive
COC(=O)c1ccccc1 | inactive
CCCC(=O)OC | inactive
NC(N)=Nc1nc(CSCCC(N)=NS(N)(=O)=O)cs1 | inactive
CC/C=C/CCO | inactive
CCC(C)C1N=C(C)C(C)S1 (stereo not given) | inactive
O=C(O)/C=C\C(=O)O | inactive
CCCOCCC | inactive
CCCCCCOC(=O)CCCCCCCC(=O)OCCCCCC | inactive
CCCC[N+]1(C)CCCC1 | inactive
OCCN(CCO)c1cccc(Cl)c1 | inactive
C=C(C)C(=O)OCCCCCC | inactive
